Assay [1] concerns the target T1, Mitogen-activated protein kinase 12 (Homo sapiens) (UniProt P53778).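 Note: values are averaged p38gamma kinase inhibition readings, compounds tested at 1 µM.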
T1 sequence (whole entry): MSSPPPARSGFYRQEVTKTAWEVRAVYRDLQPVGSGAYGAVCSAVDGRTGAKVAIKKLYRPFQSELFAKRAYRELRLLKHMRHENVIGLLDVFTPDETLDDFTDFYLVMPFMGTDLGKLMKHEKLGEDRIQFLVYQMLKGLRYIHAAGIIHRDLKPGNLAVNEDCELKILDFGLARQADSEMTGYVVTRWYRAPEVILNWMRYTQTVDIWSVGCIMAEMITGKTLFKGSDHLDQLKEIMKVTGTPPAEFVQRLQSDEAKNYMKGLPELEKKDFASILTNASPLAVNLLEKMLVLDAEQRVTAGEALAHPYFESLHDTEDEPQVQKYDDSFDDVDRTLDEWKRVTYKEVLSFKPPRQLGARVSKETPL
To be noted: at 1 µM.

For assay [2], the target named is SRSF protein kinase 1 (Homo sapiens) (UniProt Q96SB4). The conditions noted are these: at 0.1 µM.
Sequence of SRSF protein kinase 1 (Homo sapiens) (Q96SB4 whole entry): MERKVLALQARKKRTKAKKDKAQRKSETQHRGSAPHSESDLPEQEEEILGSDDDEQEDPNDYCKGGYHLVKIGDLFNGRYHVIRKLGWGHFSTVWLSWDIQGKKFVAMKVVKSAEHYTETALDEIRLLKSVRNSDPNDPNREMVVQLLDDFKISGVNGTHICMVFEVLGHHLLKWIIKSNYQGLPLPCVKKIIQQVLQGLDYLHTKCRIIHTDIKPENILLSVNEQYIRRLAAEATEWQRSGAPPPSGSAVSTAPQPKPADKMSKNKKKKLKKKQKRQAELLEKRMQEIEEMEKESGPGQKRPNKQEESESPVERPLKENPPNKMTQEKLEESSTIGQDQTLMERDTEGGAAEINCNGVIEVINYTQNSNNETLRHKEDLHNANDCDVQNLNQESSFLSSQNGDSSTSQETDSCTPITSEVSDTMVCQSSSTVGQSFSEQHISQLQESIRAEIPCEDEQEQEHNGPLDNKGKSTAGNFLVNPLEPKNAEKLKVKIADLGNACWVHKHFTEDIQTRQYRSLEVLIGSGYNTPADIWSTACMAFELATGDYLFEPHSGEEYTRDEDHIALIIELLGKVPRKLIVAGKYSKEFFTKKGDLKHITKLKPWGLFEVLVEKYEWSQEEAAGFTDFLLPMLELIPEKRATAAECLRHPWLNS
Assay [3] shares this target. The conditions noted are these: at 1 µM.
In assay [4] the target is Phosphatidylinositol 4,5-bisphosphate 3-kinase catalytic subunit alpha isoform (Homo sapiens) (UniProt P42336). To be noted: at 0.1 µM.
Sequence of Phosphatidylinositol 4,5-bisphosphate 3-kinase catalytic subunit alpha isoform (Homo sapiens) (P42336 whole entry, canonical isoform): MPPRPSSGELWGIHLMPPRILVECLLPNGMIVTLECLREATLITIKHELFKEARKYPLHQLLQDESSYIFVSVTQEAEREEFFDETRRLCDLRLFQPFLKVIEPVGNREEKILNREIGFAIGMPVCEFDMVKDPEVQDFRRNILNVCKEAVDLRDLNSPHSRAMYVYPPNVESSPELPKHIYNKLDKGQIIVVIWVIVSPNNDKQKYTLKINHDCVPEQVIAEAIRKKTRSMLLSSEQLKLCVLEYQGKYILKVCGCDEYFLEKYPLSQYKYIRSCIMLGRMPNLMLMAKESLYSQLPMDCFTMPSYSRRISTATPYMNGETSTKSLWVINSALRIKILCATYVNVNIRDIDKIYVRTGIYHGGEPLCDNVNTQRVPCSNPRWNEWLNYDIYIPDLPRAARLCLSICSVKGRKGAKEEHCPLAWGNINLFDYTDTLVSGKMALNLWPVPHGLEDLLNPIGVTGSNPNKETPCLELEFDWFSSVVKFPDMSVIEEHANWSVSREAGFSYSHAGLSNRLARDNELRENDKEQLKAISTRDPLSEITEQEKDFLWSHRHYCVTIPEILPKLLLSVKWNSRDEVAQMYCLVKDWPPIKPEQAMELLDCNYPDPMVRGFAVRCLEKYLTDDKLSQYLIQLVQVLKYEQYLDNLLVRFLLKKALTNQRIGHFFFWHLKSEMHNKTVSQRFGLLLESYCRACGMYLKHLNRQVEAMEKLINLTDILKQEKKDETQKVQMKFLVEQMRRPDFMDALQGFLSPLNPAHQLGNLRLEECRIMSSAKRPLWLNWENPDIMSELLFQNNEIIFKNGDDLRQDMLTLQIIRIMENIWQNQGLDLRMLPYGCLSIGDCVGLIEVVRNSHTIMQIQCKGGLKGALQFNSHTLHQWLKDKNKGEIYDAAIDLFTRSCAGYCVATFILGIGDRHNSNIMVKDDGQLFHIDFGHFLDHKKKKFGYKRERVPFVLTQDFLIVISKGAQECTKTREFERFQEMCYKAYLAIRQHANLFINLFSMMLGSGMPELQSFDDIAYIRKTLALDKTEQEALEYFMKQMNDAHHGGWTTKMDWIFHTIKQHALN
For assay [5] the target is unchanged. To be noted: at 1 µM.
The target in assay [6] is T2, Phosphatidylinositol 4,5-bisphosphate 3-kinase catalytic subunit delta isoform (Homo sapiens) (UniProt O00329).
T2 sequence (whole entry): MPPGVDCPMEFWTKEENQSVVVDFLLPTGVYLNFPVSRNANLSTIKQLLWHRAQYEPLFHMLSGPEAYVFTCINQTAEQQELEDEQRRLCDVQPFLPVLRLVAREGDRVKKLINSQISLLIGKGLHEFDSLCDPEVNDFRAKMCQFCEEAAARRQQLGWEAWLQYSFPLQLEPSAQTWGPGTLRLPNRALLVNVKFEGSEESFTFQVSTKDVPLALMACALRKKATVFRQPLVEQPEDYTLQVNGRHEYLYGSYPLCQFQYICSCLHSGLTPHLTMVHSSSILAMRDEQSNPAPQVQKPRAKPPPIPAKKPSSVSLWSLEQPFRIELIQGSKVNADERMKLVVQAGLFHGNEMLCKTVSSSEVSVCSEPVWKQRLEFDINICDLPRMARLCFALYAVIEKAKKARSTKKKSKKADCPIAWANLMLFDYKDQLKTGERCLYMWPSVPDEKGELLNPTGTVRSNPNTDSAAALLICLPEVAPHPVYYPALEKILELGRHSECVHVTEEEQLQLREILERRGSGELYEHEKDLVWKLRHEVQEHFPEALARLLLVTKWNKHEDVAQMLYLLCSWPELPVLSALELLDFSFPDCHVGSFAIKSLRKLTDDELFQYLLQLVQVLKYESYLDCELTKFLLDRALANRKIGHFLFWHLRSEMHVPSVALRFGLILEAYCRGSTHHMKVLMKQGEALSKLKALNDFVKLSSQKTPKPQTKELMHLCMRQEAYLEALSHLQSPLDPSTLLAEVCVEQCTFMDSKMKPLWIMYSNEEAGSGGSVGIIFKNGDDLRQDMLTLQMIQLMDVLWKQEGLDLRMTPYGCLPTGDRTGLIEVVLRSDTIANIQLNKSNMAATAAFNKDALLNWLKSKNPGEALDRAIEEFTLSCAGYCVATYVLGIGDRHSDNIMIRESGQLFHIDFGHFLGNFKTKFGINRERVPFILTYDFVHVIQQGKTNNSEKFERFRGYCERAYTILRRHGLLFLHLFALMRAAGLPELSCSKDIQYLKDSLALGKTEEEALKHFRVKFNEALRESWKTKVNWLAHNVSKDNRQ
To be noted: at 0.1 µM.

Assay [7] has as its target T2, Phosphatidylinositol 4,5-bisphosphate 3-kinase catalytic subunit delta isoform (Homo sapiens). The conditions noted are these: at 1 µM.
Assay [8] addresses Phosphatidylinositol 4-kinase beta (Homo sapiens) (UniProt Q9UBF8). The conditions noted are these: at 0.1 µM.
The target is the same in assay [9]. The conditions noted are these: at 1 µM.
The target in assay [10] is Sphingosine kinase 1 (Homo sapiens) (UniProt Q9NYA1). To be noted: at 0.1 µM.
Sequence of Sphingosine kinase 1 (Homo sapiens) (Q9NYA1 whole entry): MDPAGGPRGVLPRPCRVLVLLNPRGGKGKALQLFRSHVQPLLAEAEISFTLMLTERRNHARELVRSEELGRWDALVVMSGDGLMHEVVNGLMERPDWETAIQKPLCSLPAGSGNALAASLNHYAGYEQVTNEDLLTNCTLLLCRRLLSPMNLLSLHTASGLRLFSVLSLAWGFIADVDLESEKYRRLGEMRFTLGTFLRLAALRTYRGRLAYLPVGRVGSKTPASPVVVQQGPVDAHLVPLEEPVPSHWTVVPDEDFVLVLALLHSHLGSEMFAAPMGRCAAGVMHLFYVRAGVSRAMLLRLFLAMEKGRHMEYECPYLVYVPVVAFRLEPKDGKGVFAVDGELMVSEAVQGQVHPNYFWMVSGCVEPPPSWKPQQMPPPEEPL
Assay [11] shares this target. To be noted: at 1 µM.
Assay [12] concerns the target T3, Sphingosine kinase 2 (Homo sapiens) (UniProt Q9NRA0).
T3 sequence (whole entry): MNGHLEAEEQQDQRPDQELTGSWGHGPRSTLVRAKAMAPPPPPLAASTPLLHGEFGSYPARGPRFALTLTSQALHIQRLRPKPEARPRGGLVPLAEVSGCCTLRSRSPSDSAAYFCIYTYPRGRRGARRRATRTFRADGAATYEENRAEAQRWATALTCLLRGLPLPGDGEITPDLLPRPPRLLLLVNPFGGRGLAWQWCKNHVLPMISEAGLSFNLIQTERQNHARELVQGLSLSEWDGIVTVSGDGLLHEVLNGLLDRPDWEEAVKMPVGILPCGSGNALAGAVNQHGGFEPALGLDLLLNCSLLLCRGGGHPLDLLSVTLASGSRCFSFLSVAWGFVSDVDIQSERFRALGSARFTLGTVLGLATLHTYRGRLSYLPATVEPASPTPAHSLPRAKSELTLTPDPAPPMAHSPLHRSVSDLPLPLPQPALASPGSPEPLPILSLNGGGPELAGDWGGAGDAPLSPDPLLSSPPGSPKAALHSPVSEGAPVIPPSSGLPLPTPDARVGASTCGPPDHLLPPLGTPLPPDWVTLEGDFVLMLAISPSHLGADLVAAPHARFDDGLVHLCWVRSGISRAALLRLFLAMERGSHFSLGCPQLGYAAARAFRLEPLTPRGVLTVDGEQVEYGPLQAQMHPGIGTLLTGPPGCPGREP
To be noted: at 0.1 µM.

The target in assay [13] is T3, Sphingosine kinase 2 (Homo sapiens). The conditions noted are these: at 1 µM.
Assay [14] has as its target Casein kinase II subunit alpha (Homo sapiens) (UniProt P68400). The conditions noted are these: at 0.1 µM.
Assay [15] has the same target. The conditions noted are these: at 1 µM.
The target in assay [16] is T4, Inhibitor of nuclear factor kappa-B kinase subunit alpha (Homo sapiens) (UniProt O15111).
T4 sequence (whole entry): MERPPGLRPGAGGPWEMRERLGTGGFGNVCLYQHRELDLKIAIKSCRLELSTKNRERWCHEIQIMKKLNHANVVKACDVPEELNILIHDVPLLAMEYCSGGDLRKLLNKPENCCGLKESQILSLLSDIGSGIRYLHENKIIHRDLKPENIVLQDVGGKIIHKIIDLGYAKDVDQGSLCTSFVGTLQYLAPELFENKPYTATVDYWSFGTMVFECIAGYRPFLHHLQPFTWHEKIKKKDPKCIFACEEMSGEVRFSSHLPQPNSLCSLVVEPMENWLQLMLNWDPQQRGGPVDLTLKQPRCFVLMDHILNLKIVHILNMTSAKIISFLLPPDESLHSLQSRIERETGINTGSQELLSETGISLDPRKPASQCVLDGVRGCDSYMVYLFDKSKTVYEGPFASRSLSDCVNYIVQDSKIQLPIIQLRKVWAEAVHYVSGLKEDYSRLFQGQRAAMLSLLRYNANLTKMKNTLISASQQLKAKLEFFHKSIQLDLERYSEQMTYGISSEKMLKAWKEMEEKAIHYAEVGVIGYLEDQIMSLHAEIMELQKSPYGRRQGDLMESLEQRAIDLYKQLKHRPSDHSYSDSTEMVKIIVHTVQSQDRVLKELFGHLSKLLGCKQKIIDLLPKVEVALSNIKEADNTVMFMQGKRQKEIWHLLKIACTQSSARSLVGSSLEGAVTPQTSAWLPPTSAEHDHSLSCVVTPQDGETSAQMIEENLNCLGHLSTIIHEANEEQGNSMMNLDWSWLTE
The conditions noted are these: at 0.1 µM.

In assay [17] the target is T4, Inhibitor of nuclear factor kappa-B kinase subunit alpha (Homo sapiens). To be noted: at 1 µM.
Assay [18] addresses T5, Inhibitor of nuclear factor kappa-B kinase subunit beta (Homo sapiens) (UniProt O14920).
T5 sequence (whole entry): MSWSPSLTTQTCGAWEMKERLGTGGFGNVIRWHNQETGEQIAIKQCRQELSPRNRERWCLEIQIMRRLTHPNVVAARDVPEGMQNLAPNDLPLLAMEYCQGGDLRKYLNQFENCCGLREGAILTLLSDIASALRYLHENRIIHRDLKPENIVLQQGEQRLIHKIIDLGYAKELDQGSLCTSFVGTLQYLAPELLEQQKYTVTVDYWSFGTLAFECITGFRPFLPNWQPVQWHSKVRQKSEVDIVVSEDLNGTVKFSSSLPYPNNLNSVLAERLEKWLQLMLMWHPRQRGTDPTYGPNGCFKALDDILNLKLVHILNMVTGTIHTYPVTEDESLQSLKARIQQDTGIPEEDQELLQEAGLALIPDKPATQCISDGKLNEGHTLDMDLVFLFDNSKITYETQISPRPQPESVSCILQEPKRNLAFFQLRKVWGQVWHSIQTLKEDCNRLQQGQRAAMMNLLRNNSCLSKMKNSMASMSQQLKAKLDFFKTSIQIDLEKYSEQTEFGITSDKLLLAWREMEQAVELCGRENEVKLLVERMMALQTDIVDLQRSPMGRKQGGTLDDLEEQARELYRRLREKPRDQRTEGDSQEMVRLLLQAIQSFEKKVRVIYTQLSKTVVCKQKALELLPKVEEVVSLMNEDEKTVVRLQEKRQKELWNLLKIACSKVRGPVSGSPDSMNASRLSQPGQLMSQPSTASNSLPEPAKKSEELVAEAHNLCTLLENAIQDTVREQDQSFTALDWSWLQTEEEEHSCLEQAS
The conditions noted are these: at 0.1 µM.

Assay [19] addresses T5, Inhibitor of nuclear factor kappa-B kinase subunit beta (Homo sapiens). To be noted: at 1 µM.
The target of assay [20] is T6, Inhibitor of nuclear factor kappa-B kinase subunit epsilon (Homo sapiens) (UniProt Q14164).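 Note: mean inhibition of IKKε reported, from the GSK PKIS dataset.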
T6 sequence (whole entry): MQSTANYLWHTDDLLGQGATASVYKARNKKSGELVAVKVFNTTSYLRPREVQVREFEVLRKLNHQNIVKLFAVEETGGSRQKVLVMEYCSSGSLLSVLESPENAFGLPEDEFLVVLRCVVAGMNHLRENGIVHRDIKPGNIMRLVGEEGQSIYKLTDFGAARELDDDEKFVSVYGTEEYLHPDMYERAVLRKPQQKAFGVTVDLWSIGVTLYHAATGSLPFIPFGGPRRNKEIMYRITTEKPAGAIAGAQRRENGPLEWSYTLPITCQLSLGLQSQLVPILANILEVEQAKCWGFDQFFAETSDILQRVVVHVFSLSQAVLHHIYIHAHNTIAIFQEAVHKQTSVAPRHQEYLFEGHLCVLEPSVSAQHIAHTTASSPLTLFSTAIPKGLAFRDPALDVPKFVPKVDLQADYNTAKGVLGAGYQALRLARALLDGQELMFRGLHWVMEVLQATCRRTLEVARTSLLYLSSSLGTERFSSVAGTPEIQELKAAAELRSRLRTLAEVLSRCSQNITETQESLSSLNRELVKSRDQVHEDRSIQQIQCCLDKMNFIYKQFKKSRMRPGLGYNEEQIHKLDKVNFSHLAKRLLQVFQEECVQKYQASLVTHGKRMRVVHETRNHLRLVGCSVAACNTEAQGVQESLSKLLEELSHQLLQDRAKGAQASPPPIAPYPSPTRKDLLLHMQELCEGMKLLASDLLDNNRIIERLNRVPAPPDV
To be noted: at 0.1 µM.

As a reminder, the inhibition is the change of the read-out against control, counted positive when it falls.

Sequence of Casein kinase II subunit alpha (Homo sapiens) (P68400 whole entry, looked up): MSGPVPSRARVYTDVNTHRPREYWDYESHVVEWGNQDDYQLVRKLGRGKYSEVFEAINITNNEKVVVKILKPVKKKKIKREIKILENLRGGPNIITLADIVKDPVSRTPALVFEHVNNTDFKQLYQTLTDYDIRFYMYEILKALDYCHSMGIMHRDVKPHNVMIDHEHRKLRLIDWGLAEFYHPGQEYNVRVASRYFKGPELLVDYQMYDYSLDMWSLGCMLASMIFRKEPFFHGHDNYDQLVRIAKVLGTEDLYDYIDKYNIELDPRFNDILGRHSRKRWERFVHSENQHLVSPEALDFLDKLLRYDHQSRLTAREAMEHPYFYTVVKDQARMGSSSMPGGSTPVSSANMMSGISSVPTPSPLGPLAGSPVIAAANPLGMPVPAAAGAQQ
Sequence of Phosphatidylinositol 4-kinase beta (Homo sapiens) (Q9UBF8 2-816 limits assumed): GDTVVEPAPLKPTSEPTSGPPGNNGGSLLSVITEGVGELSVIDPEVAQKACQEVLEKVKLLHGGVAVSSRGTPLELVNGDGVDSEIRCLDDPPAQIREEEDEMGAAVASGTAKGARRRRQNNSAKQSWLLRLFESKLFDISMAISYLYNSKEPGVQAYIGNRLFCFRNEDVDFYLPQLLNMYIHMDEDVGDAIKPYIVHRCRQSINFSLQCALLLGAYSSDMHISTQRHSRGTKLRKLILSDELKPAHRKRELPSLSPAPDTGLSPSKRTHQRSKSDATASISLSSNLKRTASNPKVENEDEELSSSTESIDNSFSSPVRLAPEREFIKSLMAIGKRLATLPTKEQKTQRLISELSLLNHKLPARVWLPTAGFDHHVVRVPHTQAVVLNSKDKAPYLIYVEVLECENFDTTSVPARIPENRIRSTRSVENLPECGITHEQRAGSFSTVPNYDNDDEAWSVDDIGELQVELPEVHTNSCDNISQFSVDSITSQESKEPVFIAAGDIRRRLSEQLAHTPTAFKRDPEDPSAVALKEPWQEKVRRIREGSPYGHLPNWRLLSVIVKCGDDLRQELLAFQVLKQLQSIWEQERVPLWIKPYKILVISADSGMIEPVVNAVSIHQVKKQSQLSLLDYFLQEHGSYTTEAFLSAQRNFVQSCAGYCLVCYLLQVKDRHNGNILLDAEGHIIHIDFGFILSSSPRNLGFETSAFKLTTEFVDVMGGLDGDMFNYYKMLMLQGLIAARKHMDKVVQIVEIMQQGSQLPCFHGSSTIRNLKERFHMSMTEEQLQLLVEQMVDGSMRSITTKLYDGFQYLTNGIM

Take `O=C(Nc1n[nH]c2cc(-c3ccccc3)ccc12)C1CC1`: the inhibition was 3.52% in [1]; -1.71% in [2]; -1.41% in assay [3]; 2.18% in assay [4]; 4.34% in [5]; 1.72% in [6]. The inhibition in [7] is 4.03%; in assay [8] it was -5.9%; in assay [9], 0.66%; in assay [10], -0.8%; in assay [11] it was 0.1%; in assay [12], -1.1%. The inhibition is -0.92% in [13]; 1.99% in [14]; 6.38% in assay [15]; 2.61% in [16]; 7.25% in [17]; 5.63% in [18]. In addition, the inhibition in assay [19] is 3.54%; in assay [20], 4.3%.
As to `CN(C)CCCNc1nccc(-c2c(-c3ccc(F)cc3)nn3cc(C(F)(F)F)ccc23)n1`, the inhibition in [1] is 5.27%; in [2] it was -0.17%; in [3], -0.01%; in assay [4], 0.79%; in assay [5], 0.02%; in [6], 2.6%. The inhibition in assay [7] was 2%; in [8] it was -3.83%; in assay [9] it was 11.1%; in assay [10], 0%; in assay [11], -2.46%; in assay [12] it was -0.03%. In addition, the inhibition in assay [13] is -0.25%; in assay [14], 1.85%; in assay [15] it was 6.47%; in [16], 4.46%; in [17] it was -1.7%; in [18] it was 1.56%. In addition, the inhibition in assay [19] was determined as 0%; in [20], 2.49%.
For `CNC(=O)c1cncc(/C=C/c2c(C)cccc2C)c1`, the inhibition is -0.37% in [1]; 0.32% in assay [2]; 0.21% in assay [3]; -1.85% in [4]; -3.99% in assay [5]; -1.64% in assay [6]. Besides, the inhibition is -1.98% in assay [7]; 3.95% in [8]; 0.59% in assay [9]; 0.03% in [10]; -1.57% in assay [11]; 0.8% in [12]. Also, the inhibition in [13] was 2.92%; in assay [14] it was 1.93%; in assay [15], 5.37%; in [16], 2.95%; in [17], -0.54%; in [18], 1.19%. Further, the inhibition in [19] was -0.96%; in assay [20], 0.37%.
